The target in assay [1] is Calcium/calmodulin-dependent protein kinase type II subunit alpha (Homo sapiens) (UniProt Q9UQM7). Conditions: at 1 µM.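 Also: reported value is a mean percent inhibition of CAMK2A.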
Assay [2] addresses Calcium/calmodulin-dependent protein kinase type II subunit delta (Homo sapiens) (UniProt Q13557). The settings on record: at 0.1 µM.
Assay [3] shares this target. The settings on record: at 1 µM.
The target of assay [4] is T1, Calcium/calmodulin-dependent protein kinase type IV (Homo sapiens) (UniProt Q16566).
T1 sequence (whole entry): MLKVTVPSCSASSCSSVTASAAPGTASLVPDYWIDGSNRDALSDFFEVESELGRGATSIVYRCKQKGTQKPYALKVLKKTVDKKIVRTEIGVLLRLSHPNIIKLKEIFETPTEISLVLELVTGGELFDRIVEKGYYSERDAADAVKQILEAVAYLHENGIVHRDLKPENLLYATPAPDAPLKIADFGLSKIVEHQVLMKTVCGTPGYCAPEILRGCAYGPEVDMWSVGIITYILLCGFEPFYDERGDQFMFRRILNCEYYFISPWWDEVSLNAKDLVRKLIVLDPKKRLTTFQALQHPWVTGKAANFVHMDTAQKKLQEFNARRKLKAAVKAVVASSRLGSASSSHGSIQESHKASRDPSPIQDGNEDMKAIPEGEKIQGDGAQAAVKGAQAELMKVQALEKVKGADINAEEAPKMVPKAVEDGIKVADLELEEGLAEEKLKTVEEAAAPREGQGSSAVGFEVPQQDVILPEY
The settings on record: at 0.1 µM.

Assay [5] deals with T1, Calcium/calmodulin-dependent protein kinase type IV (Homo sapiens). Conditions: at 1 µM.
The target in assay [6] is T2, Serine/threonine-protein kinase Chk1 (Homo sapiens) (UniProt O14757).
T2 sequence (whole entry): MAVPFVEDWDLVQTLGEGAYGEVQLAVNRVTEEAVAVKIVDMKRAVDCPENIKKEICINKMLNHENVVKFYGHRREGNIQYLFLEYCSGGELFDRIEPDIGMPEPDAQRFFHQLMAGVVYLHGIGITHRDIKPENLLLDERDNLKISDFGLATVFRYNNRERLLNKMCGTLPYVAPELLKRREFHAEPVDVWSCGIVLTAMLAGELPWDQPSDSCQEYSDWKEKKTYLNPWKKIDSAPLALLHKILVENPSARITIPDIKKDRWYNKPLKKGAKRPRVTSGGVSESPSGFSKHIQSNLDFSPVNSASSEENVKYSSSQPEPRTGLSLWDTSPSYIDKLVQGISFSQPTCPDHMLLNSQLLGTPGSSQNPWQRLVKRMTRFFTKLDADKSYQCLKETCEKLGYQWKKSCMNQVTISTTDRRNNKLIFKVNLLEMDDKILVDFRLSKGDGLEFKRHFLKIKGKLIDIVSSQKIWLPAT
Conditions: at 0.1 µM.

The target in assay [7] is T2, Serine/threonine-protein kinase Chk1 (Homo sapiens). Conditions: at 1 µM.
Assay [8] concerns the target Serine/threonine-protein kinase Chk2 (Homo sapiens) (UniProt O96017). The settings on record: at 0.1 µM.
The target is the same in assay [9]. The settings on record: at 1 µM.
Assay [10] addresses Death-associated protein kinase 1 (Homo sapiens) (UniProt P53355). Conditions: at 0.1 µM.
For assay [11] the target is unchanged. The settings on record: at 1 µM.
For assay [12], the target named is T3, Serine/threonine-protein kinase DCLK2 (Homo sapiens) (UniProt Q8N568).
T3 sequence (whole entry): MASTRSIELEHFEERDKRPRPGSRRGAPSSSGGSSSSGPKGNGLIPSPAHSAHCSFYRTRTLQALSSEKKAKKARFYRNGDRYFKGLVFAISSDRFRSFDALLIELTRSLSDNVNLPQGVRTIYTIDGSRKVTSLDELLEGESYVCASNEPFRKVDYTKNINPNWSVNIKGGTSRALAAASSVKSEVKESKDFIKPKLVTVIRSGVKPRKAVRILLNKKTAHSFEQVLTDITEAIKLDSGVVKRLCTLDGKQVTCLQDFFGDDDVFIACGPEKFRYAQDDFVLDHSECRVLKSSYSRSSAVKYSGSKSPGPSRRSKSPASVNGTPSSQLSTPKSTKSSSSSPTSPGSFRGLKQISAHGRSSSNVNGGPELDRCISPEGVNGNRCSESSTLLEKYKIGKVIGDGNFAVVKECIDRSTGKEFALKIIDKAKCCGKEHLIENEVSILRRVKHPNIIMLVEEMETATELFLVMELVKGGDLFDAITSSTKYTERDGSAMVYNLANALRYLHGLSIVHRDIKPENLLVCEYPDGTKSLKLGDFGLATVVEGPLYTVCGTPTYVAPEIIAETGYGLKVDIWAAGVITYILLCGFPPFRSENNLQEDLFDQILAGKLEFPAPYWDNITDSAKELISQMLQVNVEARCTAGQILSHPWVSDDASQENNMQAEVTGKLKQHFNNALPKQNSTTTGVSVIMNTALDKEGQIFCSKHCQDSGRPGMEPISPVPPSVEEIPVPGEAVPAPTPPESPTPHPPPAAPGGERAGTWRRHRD
The settings on record: at 0.1 µM.

Assay [13] concerns the target T3, Serine/threonine-protein kinase DCLK2 (Homo sapiens). Conditions: at 1 µM.
Assay [14] concerns the target MAP kinase-activated protein kinase 2 (Homo sapiens) (UniProt P49137). The settings on record: at 0.1 µM.
The target is the same in assay [15]. The settings on record: at 1 µM.
In assay [16] the target is MAP kinase-activated protein kinase 3 (Homo sapiens) (UniProt Q16644). The settings on record: at 0.1 µM.
For assay [17] the target is unchanged. Conditions: at 1 µM.
The target in assay [18] is Serine/threonine-protein kinase MARK1 (Homo sapiens) (UniProt Q9P0L2). Conditions: at 0.1 µM.
Assay [19] shares this target. The settings on record: at 1 µM.
In assay [20] the target is MAP/microtubule affinity-regulating kinase 3 (Homo sapiens) (UniProt P27448). The settings on record: at 0.1 µM.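 Also: mean percent inhibition of MARK3 kinase activity, measured within the GSK PKIS screening panel.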
Sequence of MAP/microtubule affinity-regulating kinase 3 (Homo sapiens) (P27448 whole entry, looked up): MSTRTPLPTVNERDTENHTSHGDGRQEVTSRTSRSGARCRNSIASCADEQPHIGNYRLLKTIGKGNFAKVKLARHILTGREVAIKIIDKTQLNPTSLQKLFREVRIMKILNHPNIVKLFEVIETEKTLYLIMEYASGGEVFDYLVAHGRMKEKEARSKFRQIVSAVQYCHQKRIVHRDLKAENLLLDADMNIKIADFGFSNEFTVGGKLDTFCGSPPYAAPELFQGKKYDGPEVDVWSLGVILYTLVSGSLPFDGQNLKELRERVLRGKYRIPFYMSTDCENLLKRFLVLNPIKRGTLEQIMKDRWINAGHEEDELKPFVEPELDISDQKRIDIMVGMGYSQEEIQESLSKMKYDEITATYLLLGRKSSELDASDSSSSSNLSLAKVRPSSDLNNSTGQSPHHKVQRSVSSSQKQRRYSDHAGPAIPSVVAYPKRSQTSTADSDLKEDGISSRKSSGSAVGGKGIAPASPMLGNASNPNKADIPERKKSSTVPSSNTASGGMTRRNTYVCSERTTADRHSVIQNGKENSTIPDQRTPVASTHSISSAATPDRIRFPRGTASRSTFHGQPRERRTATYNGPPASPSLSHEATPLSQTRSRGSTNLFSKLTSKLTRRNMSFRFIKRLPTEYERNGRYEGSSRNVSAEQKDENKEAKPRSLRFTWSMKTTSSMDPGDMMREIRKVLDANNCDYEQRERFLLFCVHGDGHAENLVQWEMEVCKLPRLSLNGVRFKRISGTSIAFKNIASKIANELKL

Sequence of Death-associated protein kinase 1 (Homo sapiens) (P53355 whole entry, looked up): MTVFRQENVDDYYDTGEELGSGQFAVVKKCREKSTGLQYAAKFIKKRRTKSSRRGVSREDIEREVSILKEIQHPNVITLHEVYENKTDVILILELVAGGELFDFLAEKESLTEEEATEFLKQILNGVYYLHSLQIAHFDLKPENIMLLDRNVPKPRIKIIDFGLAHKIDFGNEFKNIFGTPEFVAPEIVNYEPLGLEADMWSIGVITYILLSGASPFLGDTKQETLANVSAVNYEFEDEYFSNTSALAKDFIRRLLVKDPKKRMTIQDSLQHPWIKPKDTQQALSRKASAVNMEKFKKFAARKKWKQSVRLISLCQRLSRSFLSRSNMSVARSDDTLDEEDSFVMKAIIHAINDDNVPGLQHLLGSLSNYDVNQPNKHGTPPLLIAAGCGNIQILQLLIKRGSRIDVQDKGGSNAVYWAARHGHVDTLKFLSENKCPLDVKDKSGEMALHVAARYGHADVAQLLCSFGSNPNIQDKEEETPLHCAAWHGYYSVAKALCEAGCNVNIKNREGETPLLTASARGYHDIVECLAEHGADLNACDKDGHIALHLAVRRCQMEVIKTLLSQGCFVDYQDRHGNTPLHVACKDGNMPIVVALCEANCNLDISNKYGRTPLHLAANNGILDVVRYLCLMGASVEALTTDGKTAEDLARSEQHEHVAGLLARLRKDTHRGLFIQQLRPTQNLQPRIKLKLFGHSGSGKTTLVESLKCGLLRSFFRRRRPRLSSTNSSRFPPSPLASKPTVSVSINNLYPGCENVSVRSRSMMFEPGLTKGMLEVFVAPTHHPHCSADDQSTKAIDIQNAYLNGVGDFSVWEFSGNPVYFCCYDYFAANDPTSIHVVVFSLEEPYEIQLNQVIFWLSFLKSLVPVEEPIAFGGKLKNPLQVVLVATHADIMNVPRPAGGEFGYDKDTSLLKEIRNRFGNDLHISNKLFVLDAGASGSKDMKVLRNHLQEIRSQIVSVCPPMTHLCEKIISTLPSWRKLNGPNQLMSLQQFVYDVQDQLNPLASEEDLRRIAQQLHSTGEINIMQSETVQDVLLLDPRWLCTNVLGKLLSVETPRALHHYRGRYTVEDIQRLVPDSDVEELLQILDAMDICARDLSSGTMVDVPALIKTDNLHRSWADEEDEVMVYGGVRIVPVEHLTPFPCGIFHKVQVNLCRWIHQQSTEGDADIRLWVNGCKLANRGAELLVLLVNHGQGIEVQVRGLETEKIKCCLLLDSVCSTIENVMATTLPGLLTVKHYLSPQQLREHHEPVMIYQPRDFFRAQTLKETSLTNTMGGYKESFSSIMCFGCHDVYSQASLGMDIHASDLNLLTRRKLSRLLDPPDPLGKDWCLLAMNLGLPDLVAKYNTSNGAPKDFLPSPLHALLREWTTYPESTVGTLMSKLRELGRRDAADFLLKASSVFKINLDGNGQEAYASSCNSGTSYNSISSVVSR
Sequence of MAP kinase-activated protein kinase 3 (Homo sapiens) (Q16644 whole entry, looked up): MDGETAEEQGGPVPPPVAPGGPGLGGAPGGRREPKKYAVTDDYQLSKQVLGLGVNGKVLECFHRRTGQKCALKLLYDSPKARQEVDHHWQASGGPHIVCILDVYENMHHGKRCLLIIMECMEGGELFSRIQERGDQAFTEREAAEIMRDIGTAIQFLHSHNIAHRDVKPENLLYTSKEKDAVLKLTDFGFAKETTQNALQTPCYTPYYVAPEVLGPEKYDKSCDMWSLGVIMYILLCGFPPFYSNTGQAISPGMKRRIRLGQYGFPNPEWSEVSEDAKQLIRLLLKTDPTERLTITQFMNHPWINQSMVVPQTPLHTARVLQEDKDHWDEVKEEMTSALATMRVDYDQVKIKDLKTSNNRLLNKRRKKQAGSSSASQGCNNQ
Sequence of Calcium/calmodulin-dependent protein kinase type II subunit alpha (Homo sapiens) (Q9UQM7 whole entry): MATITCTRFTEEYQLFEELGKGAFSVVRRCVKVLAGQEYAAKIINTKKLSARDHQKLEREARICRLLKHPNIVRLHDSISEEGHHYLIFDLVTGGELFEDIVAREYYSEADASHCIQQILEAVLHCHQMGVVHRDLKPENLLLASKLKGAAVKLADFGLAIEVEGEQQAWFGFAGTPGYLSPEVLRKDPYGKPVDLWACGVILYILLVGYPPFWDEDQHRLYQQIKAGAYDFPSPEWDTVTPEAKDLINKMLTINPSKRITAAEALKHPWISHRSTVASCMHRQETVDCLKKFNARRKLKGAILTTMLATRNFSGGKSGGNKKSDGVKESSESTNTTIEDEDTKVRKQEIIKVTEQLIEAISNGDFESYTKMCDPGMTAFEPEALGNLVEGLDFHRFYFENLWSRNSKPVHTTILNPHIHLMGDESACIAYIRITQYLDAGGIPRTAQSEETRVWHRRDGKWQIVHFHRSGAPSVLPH
Sequence of MAP kinase-activated protein kinase 2 (Homo sapiens) (P49137 whole entry, looked up): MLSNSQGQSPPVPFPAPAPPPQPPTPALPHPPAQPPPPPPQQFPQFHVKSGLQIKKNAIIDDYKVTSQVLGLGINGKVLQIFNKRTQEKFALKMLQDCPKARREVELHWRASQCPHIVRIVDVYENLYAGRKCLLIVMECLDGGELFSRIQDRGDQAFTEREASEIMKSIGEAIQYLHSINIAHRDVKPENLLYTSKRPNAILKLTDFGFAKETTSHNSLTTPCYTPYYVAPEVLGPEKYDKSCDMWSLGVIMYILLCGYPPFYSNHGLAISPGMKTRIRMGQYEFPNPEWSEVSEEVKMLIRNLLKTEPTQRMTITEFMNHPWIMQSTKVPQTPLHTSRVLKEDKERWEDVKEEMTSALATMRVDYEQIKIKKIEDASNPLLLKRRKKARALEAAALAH
Sequence of Calcium/calmodulin-dependent protein kinase type II subunit delta (Homo sapiens) (Q13557 whole entry): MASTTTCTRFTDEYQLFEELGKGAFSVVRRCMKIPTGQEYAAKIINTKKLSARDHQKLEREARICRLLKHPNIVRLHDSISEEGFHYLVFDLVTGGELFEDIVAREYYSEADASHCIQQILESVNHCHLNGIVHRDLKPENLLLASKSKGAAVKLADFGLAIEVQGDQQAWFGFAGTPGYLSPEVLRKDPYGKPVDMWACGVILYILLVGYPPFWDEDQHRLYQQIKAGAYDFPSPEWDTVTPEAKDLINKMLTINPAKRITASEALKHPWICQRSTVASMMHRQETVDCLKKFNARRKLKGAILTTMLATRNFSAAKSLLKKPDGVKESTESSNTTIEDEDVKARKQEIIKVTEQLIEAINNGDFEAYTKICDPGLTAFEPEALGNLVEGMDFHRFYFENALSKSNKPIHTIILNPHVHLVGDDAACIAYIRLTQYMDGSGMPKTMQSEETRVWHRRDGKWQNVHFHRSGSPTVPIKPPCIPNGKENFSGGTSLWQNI
Sequence of Serine/threonine-protein kinase Chk2 (Homo sapiens) (O96017 whole entry): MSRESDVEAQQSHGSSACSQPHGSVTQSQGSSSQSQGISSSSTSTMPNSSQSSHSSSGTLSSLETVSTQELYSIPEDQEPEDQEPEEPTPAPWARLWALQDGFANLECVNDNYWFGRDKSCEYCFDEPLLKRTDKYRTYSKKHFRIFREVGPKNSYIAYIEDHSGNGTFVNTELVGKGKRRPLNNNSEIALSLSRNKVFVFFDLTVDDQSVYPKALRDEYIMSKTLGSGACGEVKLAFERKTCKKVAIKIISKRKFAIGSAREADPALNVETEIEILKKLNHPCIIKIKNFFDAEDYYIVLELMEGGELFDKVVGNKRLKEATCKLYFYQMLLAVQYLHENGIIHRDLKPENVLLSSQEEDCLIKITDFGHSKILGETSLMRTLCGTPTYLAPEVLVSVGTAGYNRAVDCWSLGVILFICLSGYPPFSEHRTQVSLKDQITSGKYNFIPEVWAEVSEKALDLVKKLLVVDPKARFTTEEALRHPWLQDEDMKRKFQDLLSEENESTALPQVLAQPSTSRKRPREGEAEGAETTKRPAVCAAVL

With `Cc1ccc(NC(=O)c2ccnc(N3CCCC3)c2)cc1-c1ccc(C(=O)NCC2CC2)cc1`, the inhibition – broadly, the change of the read-out against control, counted positive when it falls – in assay [1] is 5.72%; in assay [2] it was 4.6%; in [3], 7.16%; in [4], -0.3%; in [5], 2.35%; in [6], 3.53%. The inhibition was 7.14% in assay [7]; 3.26% in assay [8]; 4.85% in [9]; 2.4% in assay [10]; 5.74% in assay [11]; -1.99% in assay [12]. The inhibition in assay [13] was -0.35%; in assay [14] it was 0.7%; in assay [15] it was 1.5%; in [16], 19.9%; in assay [17] it was 30.2%; in assay [18] it was 5.49%. Moreover, the inhibition was 8.31% in assay [19] and 6.19% in [20].
As to `CC1=C(C(=O)Nc2ccc3[nH]ncc3c2)C(c2ccc3ccccc3c2)CC(=O)N1` (stereo not given), the inhibition was found to be 0.99% in assay [1]; 0.33% in assay [2]; 3.19% in assay [3]; 1.12% in [4]; 0.1% in [5]; 0.95% in assay [6]. The inhibition in [7] is 3.91%; in [8] it was 1.29%; in [9] it was 4.21%; in assay [10], 0.55%; in assay [11], 0.51%; in [12], 0.76%. Moreover, the inhibition in assay [13] was -1.57%; in assay [14] it was 0.66%; in assay [15], 0.45%; in assay [16], 0.74%; in assay [17], 2.13%; in [18], 1.86%. Moreover, the inhibition amounted to 3.48% in assay [19] and 0.58% in [20].
For the molecule `CCn1c(-c2nonc2N)nc2cncc(C(=O)N3CC[C@H](N)C3)c21`, the inhibition in assay [1] was 3.64%; in [2], 4.1%; in assay [3], 4.33%; in assay [4] it was 1.7%; in assay [5], -0.55%; in assay [6] it was 4.56%. Moreover, the inhibition in assay [7] was 6.37%; in assay [8], 1.1%; in assay [9] it was 1.86%; in [10], 5.74%; in [11], 8.64%; in assay [12] it was 0.17%. For the same molecule, the inhibition in assay [13] is -0.36%; in assay [14], 1.77%; in assay [15], 1.78%; in assay [16] it was 3.01%; in assay [17] it was 4.01%; in assay [18] it was 4.67%. In addition, the results for the inhibition in assay [19] and in [20] were 12.8% and 3.75%, respectively.
Consider `O=C1NC(=O)C(c2ccc(Cl)cc2)=C1Nc1ccc(Cl)c(C(=O)O)c1`, for which the inhibition is -3.46% in assay [1]; -2.31% in assay [2]; 1.44% in assay [3]; 0.68% in [4]; 0.51% in assay [5]; -0.04% in assay [6]. The inhibition was -1.22% in assay [7]; -2% in assay [8]; -1.93% in assay [9]; -1.53% in [10]; -1.43% in assay [11]; -1.2% in assay [12]. Besides, the inhibition in assay [13] was -0.41%; in assay [14] it was -1.23%; in [15] it was -1.83%; in [16], -0.48%; in assay [17], -1%; in assay [18] it was -0.68%. Further, the inhibition in assay [19] is -0.26%; in assay [20], -0.12%.
Take `CCn1c(-c2nonc2N)nc2cncc(C(=O)N3CCNCC3)c21`: the inhibition was 4.17% in assay [1]; 4.29% in assay [2]; 6.57% in [3]; -0.66% in [4]; 1.55% in assay [5]; 6.55% in [6]. Also, the inhibition in assay [7] was 13.8%; in assay [8], 2.96%; in assay [9] it was 5.6%; in assay [10], 8.7%; in assay [11], 8.15%; in assay [12], 0.84%. In addition, the inhibition in assay [13] was determined as 1.96%; in [14] it was 2.84%; in [15], 5.04%; in assay [16], 6.65%; in assay [17] it was 10.7%; in [18], 2.63%. Also, the values for the inhibition in [19] and in assay [20] were 3.48% and 5.76%, respectively.
As for `O=C1NC(=O)C(c2ccccc2Cl)=C1Nc1cccc(O)c1`, the inhibition in assay [1] was 5.26%; in assay [2], 3.96%; in assay [3] it was 11.7%; in assay [4] it was 0.91%; in [5] it was 1.07%; in assay [6], -0.11%. The inhibition in assay [7] is 1.92%; in assay [8], 1.18%; in assay [9] it was 2.39%; in [10] it was 3.2%; in assay [11] it was 3.55%; in assay [12], -0.07%. Also, the inhibition in assay [13] was 1.16%; in assay [14] it was 1.27%; in assay [15] it was 1.05%; in assay [16], 1.45%; in assay [17], 1.77%; in [18], 1.97%. Besides, the inhibition in [19] is 8.19%; in assay [20] it was 1.72%.
For `CN(C)c1cc2c(Nc3ccc4nc(Cc5ccccc5)[nH]c4c3)ncnc2cn1`, the inhibition in assay [1] was 4.09%; in assay [2] it was 4.46%; in [3] it was 4.05%; in assay [4], 1.47%; in assay [5], -2.01%; in assay [6] it was 7.31%. The inhibition in [7] came out at 6.99%; in assay [8], 2.75%; in [9] it was 9.92%; in assay [10], 5.94%; in assay [11], 7.51%; in assay [12], 1.19%. Moreover, the inhibition was 1.22% in assay [13]; 2.01% in assay [14]; 2.85% in assay [15]; 4.79% in assay [16]; 4.13% in assay [17]; 3.62% in assay [18]. The inhibition in [19] amounted to 5.59%; in assay [20], 3.84%.
